# Laboratory results as given in ChEMBL document CHEMBL3988442, “University of Dundee, Small-Polar-MMV Screening Library” (2021).
# The whole screen tested about 38,000 compounds, of which about 1,200 (3.2%) showed an effect of 50% or more. The median lay at about -58%. The full list was thinned out, with strong results kept by preference.
# Tested on: Plasmodium falciparum
# Assay: Calibr Malaria Delayed Death Assay SOP
# Format: functional, organism-based
# Parameters: scale not given: in the data most compounds retested in dose-response had high values
# Details: concentration 4.99e-06 (unit not given; other assays of the set use mol/L)
row,Compound,Percent Effect [%]
1,COc1ccccc1CN(Cc1cccnc1)CC1CCCO1.O=C(O)CC(O)(CC(=O)O)C(=O)O (centres undefined),-1.656
2,Cn1cccc1C(=O)N1CCn2nnc(COc3cccnc3)c2C1.O=C(O)C(F)(F)F,-3.271
3,CS(=O)(=O)NCC1CCCCN1Cc1ccccc1C#N (centres undefined),-35.93
4,Cc1ccc(C)c(S(=O)(=O)NCCOc2ccc3nnc(C)n3n2)c1,-6.832
5,CS(=O)(=O)NCc1cnc2n1CCN(Cc1ccco1)CC2.O=C(O)C(F)(F)F,-61.12
6,COc1cc(C(=O)NCc2ccc3c(c2)CCCN3C)cc(OC)c1Br,65
7,Cc1noc(C)c1CN1C[C@H](OCC2CC2)[C@H]2COC[C@H]21.O=C(O)C(F)(F)F,-59.49
8,Cc1c(C(=O)NC2=NCCS2)cnn1-c1ccc(Cl)cc1,-71.42
9,COc1cccn(CC(=O)N(C)Cc2ccoc2)c1=O,-45.98
10,Clc1cccc(CNC2CCN(CCc3ccncc3)CC2)c1,91.89
11,Cc1cc(-n2cccn2)ccc1CN1CCC(O)(CN2CCCCC2)C1 (centres undefined),60.7
12,COc1ccnc(NC(Cc2ccccc2)C(N)=O)n1 (centres undefined),-102.6
13,Cc1ccc(CN2CCC3(CCN(S(=O)(=O)c4ccccc4)C3)C2)o1 (centres undefined),79.54
14,O=C(c1cscn1)N1CCCCC1c1nc2cc(F)ccc2[nH]1 (centres undefined),-66.74
15,COc1ncccc1C(Cc1ccsc1)NC(=O)Cn1cccnc1=O (centres undefined),-43.2
16,CN1CC2(CCN(Cc3cccc(C#N)c3)CC2)CC1=O,-15.68
17,Cc1ccc(CN(C)Cc2ncc(C(C)(C)C)o2)o1,-58.81
18,Cc1cc(CN(C)C2CCCN(c3cccnn3)C2)no1 (centres undefined),-12.48
19,O=C(Nc1cccnc1-n1cc(Cl)cn1)C1CCCCC1,-29.97
20,CCc1ccc2nc(NCCOCCO)cc(C)c2c1,-140.8
21,O[C@H]1[C@H](NCCc2ccccn2)c2ccccc2C12CCNCC2,-35.06
22,Cc1cccc(CN2C[C@H]3CCC[C@@]3(COCc3csc(C)n3)C2)n1.O=C(O)C(F)(F)F.O=C(O)C(F)(F)F,81.41
23,CCc1cnc(CN(C)C2CCN(CCCS(=O)(=O)NC)C2)o1 (centres undefined),-85.83
24,I.c1ccc(Sc2ccc3c(c2)OCO3)c(CNC2=NCCN2)c1,83.34
25,COc1cc(CNCc2ccc(C(C)O)cc2)cc2c1OCO2 (centres undefined),7.669

row,Compound,Percent Effect [%]
1,COc1cc(N2CC[C@@H]3O[C@@H](C(=O)NCCN(C)C)C[C@@H]32)ncn1,-52.73
2,CN1CCCC1CCn1ccnc1-c1ccc2ccccc2n1 (centres undefined),54.89
3,Cc1cc(N(Cc2ccccn2)C2CC2)n2nc(C(F)(F)F)nc2n1,-69.19
4,COc1ncccc1C1CC(=O)Nc2cc(NS(C)(=O)=O)ccc21 (centres undefined),-136.9
5,CN(CC(N)=O)Cc1cc(Cl)cc2cccnc12,-110.1
6,CN(Cc1cccnc1)[C@@H]1CN(Cc2ccccn2)[C@@H]2CCCO[C@H]12,50.75
7,Cc1cnc(C(=O)N(CCN(C)C)Cc2ccc(Cl)cc2)cn1,-38.51
8,Cc1noc(C)c1CN1CC[C@H]2OCC[C@@]2(C(=O)NCC2CC2)C1.O=C(O)C(F)(F)F,-150.6
9,N#Cc1ccc(CN2CCNC(=O)C2c2cccs2)cc1 (centres undefined),-98.76
10,CNC(=O)C1CCCN1c1nc(C)c2ccccc2n1 (centres undefined),-23.49
11,CN(Cc1cccc(F)c1)C(=O)CS(=O)(=O)Cc1c(Cl)cccc1Cl,82.58
12,COc1ccc(C(=O)C2CCCN(CCc3ccccc3)C2)c(OC)c1 (centres undefined),71.36
13,O=C(Nc1ccc(=O)n(Cc2ccccc2Cl)c1)C1CC1,-14.36
14,O=C(O)c1nc(SCc2ccc(F)cc2)ncc1Br,-159.2
15,Cc1ccc(NCCCc2c(C)noc2C)nn1,-93.73
16,O=C(C1CC1)N1CCC(C(=O)N2CCC(c3ccc(F)cc3)C2)CC1 (centres undefined),-98.79
17,Cc1cc(CNC(=O)NCc2cccs2)no1,-38.54
18,COc1c(C)cnc(CN2CCn3c(nnc3C3CC3)C2)c1C,-38.06
19,O=C(COc1coc(CN2CCCCC2)cc1=O)Nc1cccc(Cl)c1,-36.85
20,Cc1n[nH]c2ncc(CNC3CCN(Cc4ccccn4)CC3)cc12.Cl,-31.75
21,Cc1nc(N2CCCC2)nc2c1CN(C(C)C)CC2.O=C(O)C(F)(F)F,-39.09
22,CN(C)C(=O)N1C[C@@H]2CC[C@H](C1)N(C/C=C/c1ccc(F)cc1)C2,56.59
23,Cc1ccc(C(=O)N2C[C@H]3CCC[C@@]3(COc3ccccn3)C2)nc1.O=C(O)C(F)(F)F.O=C(O)C(F)(F)F,6.864
24,Cc1ccsc1C(Cc1ccccc1)NC(=O)CSCC(N)=O (centres undefined),-15.45
25,Cc1nc(C)n(C2CCCN(C(=O)CCc3ccccn3)C2)n1 (centres undefined),-132.7

row,Compound,Percent Effect [%]
1,CCNc1ncc2c(n1)CN(c1ccc(Cl)cc1)C2=O,-180.2
2,CCN(CC)S(=O)(=O)c1ccc(CNC(=O)N2CCC(C#N)CC2)cc1,-96.87
3,C[C@@H]1CN(c2nc3c(cc2C(N)=O)CCC3)C[C@@]1(O)C1CCC1,-102.5
4,COc1c(CNC2CCCOc3ccccc32)c(C)nn1C (centres undefined),-45.12
5,COc1c[nH]c(C(=O)Nc2nc(C)cs2)cc1=O,-242.4
6,Cc1nc(CN2CCC23CCN(Cc2ccco2)CC3)cs1,-38.18
7,CCN1CCC(CNC(=O)NCc2cc(-c3ccc(C)cc3)no2)C1 (centres undefined),-139.2
8,Cc1[nH]ncc1C(=O)N1CCCC1c1noc(C2CC2)n1 (centres undefined),-58.86
9,O=C(O)CC1COCCN1Cc1ccccc1-c1ccccc1 (centres undefined),-118
10,COC(C)(C)C(=O)NCC1CCN(Cc2cc3ccccc3[nH]2)C1 (centres undefined),-53.37
11,CCn1ncnc1CN1CCc2[nH]cnc2C1c1ccccn1 (centres undefined),-50.88
12,COCC(O)CNC(=O)c1cc(COc2ccc3c(c2)CCCC3)on1 (centres undefined),-3.069
13,CCOC(=O)N1CCc2ccccc2C12CCNCC2.Cl,52.81
14,COc1ccc(CN2C[C@@H]3OCCN(CCN4CCCC4)[C@@H]3C2)cc1.O=C(O)C(F)(F)F.O=C(O)C(F)(F)F.O=C(O)C(F)(F)F,62.07
15,O=C(NCCCO)c1cc(-c2cc[nH]n2)n2ccccc12.O=C(O)C(F)(F)F,-31.15
16,Cl.Cn1nc(C2CCCN(Cc3ccccc3)C2)c2nccnc21 (centres undefined),-32.54
17,Cc1nc[nH]c1CN1CCN(C(=O)C2CC2)[C@H]2CS(=O)(=O)C[C@H]21,-108.2
18,CN(C)C1CCN(C(=O)c2ccnn2-c2ccc3ccccn23)CC1.O=C(O)C(F)(F)F,-10.05
19,CC(c1cccc(O)c1)N(C)S(N)(=O)=O (centres undefined),-84.23
20,COc1cc2nc(NCc3ccc(C)nc3)nc(N)c2cc1OC,90.21
21,CO[C@@H]1CCN(Cc2cccc(C)n2)[C@@H]2CN(Cc3ccncc3)C[C@@H]21.O=C(O)C(F)(F)F.O=C(O)C(F)(F)F.O=C(O)C(F)(F)F.O=C(O)C(F)(F)F,30.62
22,Cc1[nH]nc(CCC(=O)N2CCc3c(nc[nH]c3=O)C2)c1C,-169.9
23,Cc1csc(C2(NC(=O)CCNC(=O)C(C)(C)C)CCCC2)n1,-41.74
24,CC(C)c1nccc(CN2CCC(c3nc4ccccc4n3C)CC2)n1,-101.6
25,Nc1cc(N2CCCC(COc3ccc(F)cc3)C2)ncn1 (centres undefined),-4.598

row,Compound,Percent Effect [%]
1,COc1ccccc1N1CCC(CNCc2cccc(OC)c2OC)C1 (centres undefined),55.95
2,O=C(NCCCn1cccn1)C1(c2cccc(Cl)c2)CC1,-36.51
3,Cc1nc(CN2C[C@@H]3CN(C(=O)Cc4ccccn4)C[C@@H]3C2)cs1.O=C(O)C(F)(F)F.O=C(O)C(F)(F)F,-48.37
4,O=C(CN(Cc1ccco1)C1CC1)Nc1ccc(Br)cn1,-177.6
5,O=C(NC[C@H]1CCCC[C@H]1O)c1ccc2nc(-c3ccco3)[nH]c2c1,-121.1
6,c1cnnc(N2CCCC2CNc2ncnc3ccsc23)c1 (centres undefined),-78.5
7,CNc1cc(C)nc(N2C[C@H](C3CC3)[C@@H](N)C2)n1,87.7
8,COc1cc(C2CC(=O)Nc3c2nc2n3CCCC2)ccc1O (centres undefined),-30.17
9,CNC(=O)[C@@]12CCC3(CCNCC3)[C@@H]1CN(S(C)(=O)=O)C2,-13.04
10,Cc1cnc2c(S(=O)(=O)NCC3CC3)cccc2c1,-114.6
11,Cc1cccc(N2CCOCC3(C2)CN(c2cncnc2)C(=O)CO3)n1 (centres undefined),-72.37
12,c1ccc2c3c([nH]c2c1)CN(Cc1cc2n(n1)CCNC2)CC3,44.64
13,CNC(=O)[C@@]12CCC3(CCN(S(=O)(=O)C4CC4)CC3)[C@@H]1CN(C(C)=O)C2,-121.6
14,CC(C)C(C)NC(=O)CNc1cc2c(cc1Cl)NC(=O)CO2 (centres undefined),-65.88
15,Cn1cc(CN2CCCC(CCc3ccc(F)cc3)C2)cn1 (centres undefined),73.58
16,Cc1nc(C2CCCNC2)cc(N(C)CCc2cn[nH]c2)n1 (centres undefined),-154.6
17,CCC(=O)N(CCN(C)C)Cc1ccc(F)c(F)c1,39.58
18,COc1cccc(-c2n[nH]cc2CNCC2CCS(=O)(=O)C2)c1 (centres undefined),-56.98
19,CCc1cnc(N2C[C@@H]3[C@@H](C(=O)N(C)C)CCS(=O)(=O)[C@@H]3C2)nc1,-56.54
20,COc1cccc(CN2CCCC2c2c(C)nn(C)c2C)c1 (centres undefined),21.41
21,Cc1ccc(-c2cn[nH]c2C2CCCN(c3ncccn3)C2)cc1 (centres undefined),-2.919
22,CCOC(=O)[C@H]1[C@@H](O)C(=O)N(C)C12CCN(S(=O)(=O)CC)CC2,-82.82
23,CCCN(Cc1cccnc1)C1CC(C)(C)NC(C)(C)C1.O=C(O)CC(O)(CC(=O)O)C(=O)O,76.54
24,CN(Cc1noc(C2CC2)n1)C1CCN(CCc2cccs2)C1 (centres undefined),-58.32
